This is part of a sample that, as a whole, favours compounds with a hit. Of some 83,000 tested, about 20% had one in any assay.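 Method: cells in 96-well plates; compound added at one concentration; 48 h incubation; percent growth measured; values under 10 scored active.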 Unmarked numbers belong to inactive results. The source made the active and inactive calls.
Assays:
Experiment in all cases: NCI-60 one-dose screen, 48 h (100 = growth as untreated, 0 = no growth, -100 = all killed)
Details in all cases: 10 µM unless noted
NCI-H226 lung = test system: NCI-H226 lung
NCI-H322M lung = test system: NCI-H322M lung
HOP-62 NSCLC = test system: HOP-62 NSCLC
NCI-H460 lung = test system: NCI-H460 lung
HOP-92 NSCLC = test system: HOP-92 NSCLC
NCI-H522 lung = test system: NCI-H522 lung
A549/ATCC NSCLC = test system: A549/ATCC NSCLC
786-0 renal = test system: 786-0 renal
COLO 205 colon = test system: COLO 205 colon
DU-145 prostate = test system: DU-145 prostate

SMILES | growth (NCI-H226 lung) | growth (NCI-H322M lung) | growth (HOP-62 NSCLC) | growth (NCI-H460 lung) | growth (HOP-92 NSCLC) | growth (NCI-H522 lung) | growth (A549/ATCC NSCLC) | growth (786-0 renal) | growth (COLO 205 colon) | growth (DU-145 prostate)
COc1ccc(Cc2nn(CC(=O)N/N=C/c3ccc(Cl)cc3)c(=O)c3c(C)noc23)cc1 | 69.8% | 94.8% | 70.4% | 64.9% | 89.5% | 74.4% | 46% | 52.6% | 102% | 93%
Cc1cc(C(=O)Nc2sc3c(c2C(N)=O)CCC(=O)C3)ccc1OCCN1CCCCC1 | 109% | 111% | 119% | 99.4% | 113% | 90.8% | 81.1% | 111% | 106% | 99.2%
Cc1ccccc1NC(=O)/C=C/c1ccc(OCCOc2ccc3c(C)cc(=O)oc3c2)cc1 | 92.9% | 92.2% | 110% | 91.8% | 93.1% | 85.1% | 95.7% | 110% | 103% | 100%
c1ccc2c(NCCCN3CCOCC3)c3oc4ccccc4c3nc2c1 | -11.3% (active) | -17.5% (active) | -13.4% (active) | 0.606% (active) | -22.9% (active) | -52.8% (active) | -62.1% (active) | 6.38% (active) | -67.8% (active) | 2.98% (active)
CNC(=O)c1cc(-c2ccc(NC(=O)Nc3ccc(N4CCN(C)CC4)c(C(F)(F)F)c3)cc2)nc2cccnc12 | 84.6% | -78.4% (active) | -78.3% (active) | -76.3% (active) | 79.5% | -71.9% (active) | -81.9% (active) | -97.1% (active) | -41% (active) | -81.7% (active)
[Cl][Ru].c1ccc(-c2cccc(-c3ccccn3)n2)nc1.c1ccc(-c2ccnc3c2ccc2c(-c4ccccc4)ccnc23)cc1 | 80.1% | 76.6% | 78.7% | 54.8% | -12.5% (active) | 13.3% | 60.5% | 89.3% | -60% (active) | 32.6%
OC1CCN(CCCOc2c3ccc(Cl)cc3nc3c2oc2ccccc23)CC1 | -6.33% (active) | -16.3% (active) | 12.5% | -9.21% (active) | -4% (active) | -48.9% (active) | 9.13% (active) | -30.7% (active) | -69% (active) | -0.646% (active)
COc1ccc(-c2nn3c(-c4ccccc4F)nnc3s2)cc1 | 89.4% | 75% | 67.5% | 30% | 76.9% | 20.2% | 56.6% | 72.5% | 41.6% | 72.2%
Fc1ccc(-c2nc(C(Cl)Cl)nc3cc(-c4ccccc4)nn23)cc1 | 74.7% | -41.6% (active) | -19.5% (active) | -67.6% (active) | 12.8% | -41.4% (active) | -45.1% (active) | 70% | -76.3% (active) | -18.2% (active)
O=C(N/N=C/c1ccc(Cl)s1)c1[nH]c2ccc(Br)cc2c1-c1ccccc1 | 55.9% | 49.4% | 30.2% | 3.42% (active) | 35.6% | -35.1% (active) | 21.2% | 7.94% (active) | -68.4% (active) | 22%
O=C(CSc1nc2sc3c(c2c(=O)n1-c1ccc(Cl)cc1)CCCC3)NNC(=O)Nc1ccc(Cl)c(C(F)(F)F)c1 | 53.4% | 52.2% | 58.8% | 11.8% | -12.3% (active) | 5.53% (active) | 34% | 52.2% | 53.4% | 32.2%
CN1CCN(Cc2ccc(NC(=O)c3cncc(C#Cc4cnc5[nH]ncc5c4)c3)cc2C(F)(F)F)CC1 | 20.4% | 45.8% | 50.8% | 11.1% | -12.2% (active) | 50.9% | 34.3% | 45.7% | 21.1% | 32.8%
COC(=O)C1CCCN(S(=O)(=O)/N=C2\NC(=O)NC2=C(Cl)Cl)C1 (stereo not given) | 105% | 103% | 118% | 108% | 110% | 87.7% | 106% | 102% | 112% | 112%
Cc1nc(-c2cc3ccccc3oc2=O)ccc1C(=O)/C=C/c1ccc(N2CCOCC2)cc1 | 88.3% | 107% | 90.8% | 89.7% | 80% | 61.4% | 91.6% | 75.3% | 91.6% | 91.1%
NS(=O)(=O)c1ccc(Nc2nc(Nc3ccccc3)nc(-n3nc(-c4ccccc4)cc3-c3ccccc3)n2)cc1 | 40.7% | 57.2% | 63.7% | 5.81% (active) | 26.8% | 58.5% | 25.9% | 20.1% | 9.92% (active) | 32.3%
COc1ccc(/C=N/NC(=O)c2[nH]c3ccc(Br)cc3c2-c2ccccc2)s1 | 47.8% | 50.8% | 47.6% | 3.58% (active) | 52.1% | -30.1% (active) | 31.5% | 11.4% | -55.8% (active) | 20.4%
Clc1ccc2c(NCCCn3ccnc3)c3oc4ccccc4c3nc2c1 | 51.4% | 40.7% | 65.9% | -7.61% (active) | 33.1% | 44% | 34.4% | -9.95% (active) | 31.8% | 24.6%
C/C(=C(/c1ccc(Cl)cc1)c1ccc(OCCN)cc1)c1ccc(C)cc1 | 112% | 103% | 103% | 100% | 87.2% | 99.4% | 97.7% | 102% | 114% | 106%
O=C(CSc1nnc(-c2ccc3nc(-c4ccc(Cl)cc4)[nH]c3c2)o1)Nc1ccc(C(=O)/C=C/c2ccc(Cl)cc2)cc1 | 86% | 95.4% | 97.9% | 102% | 94.2% | 88.4% | 95.5% | 92.6% | 118% | 111%
CN1CCc2c(sc3ncnc(N/N=C/c4ccc(Cl)c(Cl)c4)c23)C1 | 56.9% | -3.96% (active) | 69.7% | 0.478% (active) | 37.4% | 89.9% | 21.8% | -57.1% (active) | 36.1% | 48.9%
CC(C)NC(=O)c1cc(-c2ccc(NC(=O)Nc3ccc(N4CCOCC4)c(C(F)(F)F)c3)cc2)nc2cccnc12 | 80% | 91.2% | 43.9% | 55.2% | 72.3% | 87% | 62.4% | 17% | 99.7% | 78.9%
Nc1c(C(=O)Nc2ccc(C(F)(F)F)cc2)sc2nc(-c3cnccn3)cc(-c3cccs3)c12 | 6.24% (active) | 81.8% | 68.1% | 69.7% | -27.4% (active) | 88.5% | 77.9% | -90.3% (active) | 104% | 90.1%
N#Cc1nc(-c2ccccc2)oc1S(=O)(=O)N1CCN(CCc2ccccn2)CC1 | 98.1% | 95.6% | 109% | 100% | 38.1% | -66% (active) | 103% | 8.4% (active) | 30.1% | 75.4%
COc1cc(/C=C/C(=O)c2ccc(C(F)(F)F)cc2)ccc1Oc1nc(NCCO)nc(N2CCOCC2)n1 | 89.2% | 101% | 90.2% | 98.7% | 95% | 86.8% | 91.6% | 100% | 108% | 101%
COc1cccc(-c2nn(-c3ccccc3)cc2-c2ccnc(N3CCN(C(=O)c4ccccc4)CC3)c2)c1 | 109% | 105% | 113% | 81.8% | 71.2% | 77.1% | 71.7% | 102% | 97.7% | 91.5%
COC(=O)C1CN(S(=O)(=O)/N=C2\NC(=O)NC2=C(Cl)Cl)C1 | 106% | 102% | 109% | 108% | 98.9% | 99.1% | 101% | 104% | 124% | 116%

Source: PubChem BioAssay (NCI)
